Among the data in PubChem BioAssay (NCATS) are Potency values, retold here.

Molecules are shown by their SMILES. Results filed as inconclusive are left out. Where a call stands in place of a potency, no number is given. Active and inactive are the calls of the source. The call rests on the fitted dose curve; in most records, active means well fitted cell-killing curve with a large enough effect; inconclusive means small, poorly fitted or top-dose-only effect, or effect the other way; inactive means no such curve, though single readings can be large or run the other way.
Potency means the concentration at half of the fitted maximal effect.

The test can be described thus: Quantitative highthroughput screen to assess conditional lethalithy of SEM cells grown in Human Plasma-Like Medium with dialyzed fetal bovine serum (HPLM+ds) (AID 1963882). Further: nearly all actives have a fitted effect of over 35% in size. Conditions: SEM B-ALL cells in HPLM+ds, CellTiter-Glo viability, 48 h; series mostly up to 45.8 µM. An excerpt:
Assay Provider: Jason Cantor Ph.D.
Department of Biochemistry
University of Wisconsin-Madison, Madison, WI, USA
Chemical screening studies have identified drug sensitivities across hundreds of cancer cell lines but most putative therapeutics fail to translate. Discovery and development of drug candidates in models that more accurately reflect nutrient levels in human blood is a major challenge. Here we performed high-throughput screens in conventional versus Human Plasma-Like Medium (HPLM) to identify compounds that were "missed" when screening using the artificial culture condition. Sets of conditional anticancer compounds spanned phases of clinical development and included non-oncology drugs were assessed. […] We also traced conditional phenotypes for several chemotherapeutics to availability of HPLM-specific metabolites and confirmed others for compounds whose reported targets are encoded by nonessential genes. Our findings establish generalizable strategies for exploiting conditional lethality in HPLM to reveal therapeutic candidates and mechanisms of action in cancer cells.
Described herein are the results of each viability screens against three cell lines: NOMO1 (an acute myeloid leukemia cell line); P12-Ichikawa (a T-cell acute lymphoblastic leukemia); and SEM (a B-cell ALL). Each assay was screened using 3 different cell culture media: homemade human plasma-Like medium with 10% dialyzed fetal bovine serum (HPLM+ds); RPMI1640 with 10% untreated FBS and 5mM glucose (RPMI+s); and RPMI1640 with 10% dialyzed fetal bovine serum and 5 mM glucose (RPMI+ds).
PROTOCOL TABLE (as described by Inglese J, Shamu CE and Guy RK. 2007)
SEQUENCE No. (e.g., 1, 2, 3, etc.); […] (e.g., Cells, Incubation, Reagent, etc.); VALUE and DESCRIPTION.
1; Cells; 5 uL; white, solid bottom 1536-well Greiner assay plate.
2; Compounds; 23 nL; Kalypsis pin tool (Wako USA) equipped with a 1536-well pin head to transfer to the assay plates.
3; Incubation; 48 hours; 37C incubation.
4; Reagent; 3 uL; CellTiter Glo (Promega).
5; Incubation; 5 min, room temperature
6; Detection; Luminescence, Viewlux PerkinElmer.
NOTES (numbers refer to Sequence numbers above)
1. Briefly, 5 ul of cell reagent was dispensed using a Multidrop Combi Dispenser. The NOMO1 and SEM cells were plated at 500 cells/well and the P12-Ichikawa line at 1000 cells/well.
2. After seeding the cells, 23 nL of MIPE 4.1 library compounds (in DMSO) were added to each plate using a Kalypsys 1536 Pintool dispenser. Bortezomib at final concentration of […] and DMSO were added to each plate as positive and negative controls respectively. For each screen, MIPE 4.1 compounds were added over an eleven-point concentration range […] in 3-fold dilutions.
3. Each plate was covered with a stainless steel gasketed lid to prevent evaporation and incubated for 48 hour at 37C, 95% relative humidity, and 5% CO2.
4-5. Three microliter CellTilter-GloTM luminescent substrate mix (Promega) reagent was added to the assay plate and incubated at room temperature for 5 min.
6. The luminescence signal was measured using a ViewLux (PerkinElmer) multiplate reader with a 2 second exposure time per plate. Data for each compound were normalized as percent viability such that measurements for DMSO and the empty well controls in each plate were defined as 100% and 0%, respectively.
Consider `CC1=NN=C(c2ccc(N)cc2)c2cc3c(cc2C1)OCO3`, for which the Potency result is “inactive”.
On to `C[C@@H]1[C@@H](CC(C[C@H]2O[C@@H]3O[C@]4(C)CC[C@@H]5[C@H](C)CC[C@@H]([C@H]2C)[C@@]35OO4)C[S+](=O)([O-])c2ccc(COC(=O)N(C)C)cc2)O[C@@H]2O[C@]3(C)CC[C@H]4[C@H](C)CC[C@@H]1[C@@]24OO3` (stereo not given in full), for which the Potency is 743 nM (active).
With `CN1C(=O)CCS(=O)(=O)C1c1ccc(Cl)cc1` (stereo not given), the Potency result was “inactive”.
The same measure for `C[C@](O)(CS(=O)(=O)c1ccc(F)cc1)C(=O)Nc1ccc(C#N)c(C(F)(F)F)c1`: “inactive”.
Next, `COc1ccc2c(c[n+](C)c3c4cc5c(cc4ccc23)OCO5)c1OC`: 14800 nM (active); `CC(=O)N(C)c1cccc(-c2ccnc3c(C(=O)c4cccs4)cnn23)c1`: “inactive”; `CC(O)(CS(=O)(=O)c1ccc(F)cc1)C(=O)Nc1ccc(C#N)c(C(F)(F)F)c1` (stereo not given): “inactive”.
The same measure for `Cc1[nH]nc2ccc(-c3cncc(OC[C@@H](N)Cc4c[nH]c5ccccc45)c3)cc12`: 187 nM (active); for `C[C@@H]1CC[C@H]2[C@@H](C)C(=O)O[C@@H]3O[C@@]4(C)CC[C@H]1[C@]32OO4`: “inactive”; for `CCN(CC)C(=O)c1ccc(C2=CC3(CCNCC3)Oc3cccc(O)c32)cc1`: “inactive”.
As to `C[C@]12Cc3cn[nH]c3C[C@@H]1CC[C@@H]1[C@H]2CC[C@@]2(C)[C@H]1CC[C@]2(C)O`, the Potency result is “inactive”.
As to `COc1ccc(C(=O)c2c(C)n(CCN3CCOCC3)c3cc(I)ccc23)cc1`, the Potency was 20900 nM (active).
Next, `C[C@@H]1CC[C@@]2(OC1)O[C@H]1C[C@H]3[C@@H]4CC=C5C[C@@H](O[C@@H]6O[C@H](CO)[C@@H](O[C@@H]7O[C@@H](C)[C@H](O)[C@@H](O)[C@@H]7O)[C@H](O)[C@@H]6O[C@@H]6O[C@@H](C)[C@H](O)[C@@H](O)[C@@H]6O)CC[C@]5(C)[C@@H]4CC[C@]3(C)[C@@H]1[C@H]2C`: 18700 nM (active); `N[C@@H](Cc1ccc(N(CCCl)CCCl)cc1)C(=O)O`: 4180 nM (active).
On to `Cc1cc(SCc2sc(-c3ccc(C(F)(F)F)c(F)c3)nc2C)ccc1OCC(=O)O`, for which the Potency entry is “inactive”.
Turning to `CC(C)(C)[C@]1(O)C[C@@H]2OC(=O)C[C@@]23C(=O)O[C@@H]2OC(=O)[C@H](O)C213` (stereo not given in full), the Potency result is “inactive”.
The same measure for `CN(C)CCN(C)CCc1ccc(Cl)c(Cl)c1`: “inactive”; for `CC(=O)Nc1ccc(OC[C@](C)(O)C(=O)Nc2ccc([N+](=O)[O-])c(C(F)(F)F)c2)cc1`: “inactive”; for `C[C@]12CC[C@H]3[C@@H](CCC4=CC(=O)CC[C@@]43C)[C@H]1CC[C@H]2OC(=O)CCC1CCCC1`: “inactive”.
The same measure for `CN(C)[C@@H]1C(=O)C(C(N)=O)=C(O)[C@@]2(O)C(=O)C3=C(O)c4c(O)cccc4[C@@](C)(O)[C@H]3[C@H](O)[C@@H]12`: “inactive”; for `COc1ccc(C(=O)c2c(C)n(CCN3CCOCC3)c3ccccc23)cc1`: “inactive”.
In the case of `O=C(O)CNC(=O)c1c(O)c2ccccc2n(Cc2ccccc2)c1=O`, the Potency entry is “inactive”.
The same measure for `CCNC(=O)C[C@@H]1N=C(c2ccc(Cl)cc2)c2cc(OC)ccc2-n2c(C)nnc21`: 935 nM (active).
Take `CC(=Cc1csc(C)n1)[C@@H]1C[C@H]2O[C@@H]2CCC[C@H](C)[C@@H](O)[C@@H](C)C(=O)C(C)(C)[C@@H](O)CC(=O)O1`: the Potency result is “inactive”.
For the compound `CC(C)c1cccc(C(C)C)c1O`, the Potency result was “inactive”.
The same measure for `O=C1CC[C@@]2(O)[C@H]3Cc4ccc(O)c5c4[C@@]2(CCN3CC2CC2)[C@H]1O5`: “inactive”.
Next, `C[C@]12CC[C@@H]3[C@@H](CCC4=CC(=O)CC[C@@H]43)[C@@H]1CC[C@@H]2OC(=O)CCc1ccccc1`: “inactive”; `COc1cc(OC)c(OC)cc1C=O`: “inactive”.
Turning to `Oc1ccc2c3c1O[C@H]1c4[nH]c5c(c4C[C@@]4(O)[C@@H](C2)N(CC2CC2)CC[C@]314)C[C@@]1(O)[C@H]2Cc3ccc(O)c4c3[C@@]1(CCN2CC1CC1)[C@H]5O4`, the Potency entry was “inactive”.
On to `O=[N+]([O-])c1ncc[nH]1`, for which the Potency entry is “inactive”.
The same measure for `CCOC(=O)Nc1ccc(NCc2ccc(F)cc2)cc1N`: “inactive”.
Next, `C[C@H]([C@H](O)CCC(C)(C)O)[C@H]1CC[C@@]2(O)C3=CC(=O)[C@@H]4C[C@@H](O)[C@@H](O)C[C@]4(C)[C@@H]3CC[C@]12C`: “inactive”; `CC(C)(C)c1cc(C=C(C#N)C#N)cc(Br)c1O`: “inactive”.
Next, `CC[C@@]1(O)C(=O)OCc2c1cc1n(c2=O)Cc2cc3ccccc3nc2-1`: 46.9 nM (active); `Cc1cccc(C)c1NC(=O)CN1CCCC1=O`: “inactive”.
As for `CCCC(C)(COC(N)=O)COC(=O)NC(C)C` (stereo not given), the Potency result is “inactive”.
As to `CCc1c(C(=O)C(N)=O)c2c(OCC(=O)O)cccc2n1Cc1ccccc1`, the Potency result was “inactive”.
As for `CC(=Cc1csc(C)n1)[C@@H]1C[C@H]2O[C@]2(C)CCC[C@H](C)[C@@H](O)[C@@H](C)C(=O)C(C)(C)[C@@H](O)CC(=O)O1`, the Potency result was “inactive”.
Next, `O=c1[nH]c2ccccc2n1C1CCN(Cc2ccc(-c3[nH]c4cc5ncnc5cc4nc3-c3ccccc3)cc2)CC1`: “inactive”; `CC(C)(O)C=CC(=O)[C@](C)(O)[C@H]1[C@H](O)C[C@]2(C)[C@@H]3CC=C4[C@@H](C=C(O)C(=O)C4(C)C)[C@]3(C)C(=O)C[C@@]12C`: 59 nM (active).
